The test system of assay [1] is Wnt5a (protein binding on small-molecule microarray). Description: Wnt5a binders on small-molecule microarray, primary screen, biophysical, 635/667 nm fluorescence (AID 1142).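 Note: fluorescence read at 667 nm with signal to noise per printed feature.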 The following applies: 635 nm fluorescence, higher = more signal.
A short description of assay [2]: cell viability in Huh7 cells, primary screen, cytotoxicity control for HCV replication inhibitor project, CellTiter-Glo luminescence, basal, 48 h (AID 1143).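 Note: Huh7 hepatoma cells carrying a hepatitis C replication reporter with no stimulus; test concentration not given here.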 Particulars: Huh7 HCV replicon, higher = more signal, called active from +8 up or from −8 down.
Assay [3] in a line: P. aeruginosa biofilm formation inhibitors, primary screen, PAO1 strain, BacTiter-Glo luminescence, LB-PBS (AID 1144). Particulars: 12 h, higher = more signal.
Assay [4] can be described thus: CREB reporter modulators without forskolin, primary screen, cell-based, PC12, CRE-LacZ reporter, unstimulated (AID 1145). Particulars: no forskolin, luminescence, 4.5 h, higher = more signal, called active from +8 up or from −8 down.
The nature of assay [5]: CREB reporter modulators under forskolin, primary screen, cell-based, PC12, CRE-LacZ reporter, forskolin-stimulated (AID 1146).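 Note: PC12 cells with 6xCRE LacZ reporter stimulated by forskolin 10 µM; beta-galactosidase reporter signal reflecting CREB driven transcription.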 Particulars: luminescence, 4.5 h, higher = more signal, called active from +8 up or from −8 down.
Assay [6] has as its target Streptavidin (Streptomyces avidinii) (UniProt P22629). Description: streptavidin binders on small-molecule microarray, primary screen, artefact control for SMM compound annotation, biophysical, 635/667 nm fluorescence (AID 1147).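 Note: signal reflects streptavidin binding to arrayed compounds as a control protein.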 Particulars: streptavidin binding, higher = more signal.
The nature of assay [7]: small-molecule binders of probe aInhba, primary screen, biochemical, small-molecule microarray, 635/667 nm fluorescence (AID 1148).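 Note: score merges 667nm spot fluorescence with signal-to-noise for antibody binding to printed compounds.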 Particulars: higher = more signal.
Assay [8] deals with Torsin-1A (Homo sapiens) (UniProt O14656). Briefly: torsin A binders from cell lysate, primary screen, small-molecule microarray, wild-type, 635/667 nm (AID 1149). The following applies: COS7 hTOR1A-WT lysate, 635 nm fluorescence, higher = more signal.
Chain of Torsin-1A (Homo sapiens) (O14656 whole entry, looked up): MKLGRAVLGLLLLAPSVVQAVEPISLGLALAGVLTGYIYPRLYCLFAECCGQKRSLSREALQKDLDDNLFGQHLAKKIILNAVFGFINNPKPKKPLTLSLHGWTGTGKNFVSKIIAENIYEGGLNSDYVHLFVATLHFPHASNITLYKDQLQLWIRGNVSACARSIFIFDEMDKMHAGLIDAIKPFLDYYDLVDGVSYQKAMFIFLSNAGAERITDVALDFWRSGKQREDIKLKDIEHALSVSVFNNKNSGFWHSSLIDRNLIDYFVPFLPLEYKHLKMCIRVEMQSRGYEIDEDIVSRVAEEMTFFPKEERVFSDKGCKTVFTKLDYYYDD
Assay [9] has the same target. Description: small-molecule binders of mutant TOR1A in lysate, primary screen, cell lysate, small-molecule microarray, COS7 lysate, 635/667 nm fluorescence (AID 1150).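 Note: score pools 667 nm emission and signal to noise measuring lysate protein binding.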 The following applies: COS7 hTOR1A mutant lysate, 635 nm fluorescence, higher = more signal.
The test system of assay [10] is Sonic hedgehog protein (Shh). Description: small-molecule binders of Shh protein, primary screen, biochemical, small-molecule microarray, 635/667 nm fluorescence (AID 1151).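 Note: Shh protein binding to compounds spotted on small-molecule microarray slides; score combines spot fluorescence intensity with signal-to-noise across triplicate slides.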 The following applies: small-molecule microarray binding, 635 nm fluorescence; higher = more signal.
Assay [11] can be described thus: E. coli DRC41 culture turbidity changes, primary screen, E. coli filamentation inducer project, strain DRC41, OD650, 48 h (AID 1152).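 Note: E. coli MC1000 strain DRC41 lacking acrAB efflux pump and sulA.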 The following applies: E. coli DRC41 (acrAB sulA), higher = more signal, called active from +8 up or from −8 down.
Assay [12] can be described thus: small-molecule binders of probe aLefty1, primary screen, biochemical, small-molecule microarray, 635/667 nm fluorescence (AID 1153).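 Note: score merges spot fluorescence with signal-to-noise ratio from the scanned slide images.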 The following applies: higher = more signal.
A short description of assay [13]: PSAC antagonists in infected red cells, primary screen, cell-based, P. falciparum Indochina, OD700, 1 h (AID 1154). The following applies: P. falciparum Indochina infected RBC osmotic lysis, higher = more signal, called active from +8 up or from −8 down.
Assay [14] is described as follows: PSAC antagonists in infected red cells, primary screen, cell-based, P. falciparum Indochina, OD700, 2 h (AID 1155).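 Note: lysis reports solute entry through the parasite surface anion channel PSAC; channel blockers reduce lysis of infected cells.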 The following applies: P. falciparum Indochina infected erythrocytes, osmotic lysis OD700; higher = more signal, called active from +8 up or from −8 down.
Assay [15] is described as follows: osmotic lysis modulators in infected erythrocytes, primary screen, PSAC antagonist project, cell-based, P. falciparum Indochina, OD700, 3 h (AID 1156). Particulars: higher = more signal, called active from +8 up or from −8 down.
Assay [16] can be described thus: PSAC antagonists in infected red cells, primary screen, cell-based, P. falciparum Indochina, OD700, 18 h (AID 1157). The following applies: P. falciparum Indochina infected erythrocytes, osmotic lysis OD700, 18 h; higher = more signal, called active from +8 up or from −8 down.
The nature of assay [17]: modulators of S6 phosphorylation in cells, primary screen, cell-based, A549, cytoblot, luminescence, serum-stimulated (AID 1158).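 Note: serum-stimulated A549 lung adenocarcinoma cells; signal is phosphorylated S6 detected by cytoblot immunostaining with HRP secondary.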 The following applies: A549 phospho-S6 cytoblot, 5 h, higher = more signal.
The target of assay [18] is NADPH oxidase 2 (Homo sapiens) (UniProt P04839). Briefly: NOX2-dependent H2O2 signal modulators, primary screen, NOX inhibitor project, cell-based, HEK293-NOX2, PMA-stimulated, Amplex Red fluorescence (AID 1159). Note: test concentration not given here. Particulars: 45 min, higher = more signal, called active from +8 up or from −8 down.
Chain of NADPH oxidase 2 (Homo sapiens) (P04839 whole entry, looked up): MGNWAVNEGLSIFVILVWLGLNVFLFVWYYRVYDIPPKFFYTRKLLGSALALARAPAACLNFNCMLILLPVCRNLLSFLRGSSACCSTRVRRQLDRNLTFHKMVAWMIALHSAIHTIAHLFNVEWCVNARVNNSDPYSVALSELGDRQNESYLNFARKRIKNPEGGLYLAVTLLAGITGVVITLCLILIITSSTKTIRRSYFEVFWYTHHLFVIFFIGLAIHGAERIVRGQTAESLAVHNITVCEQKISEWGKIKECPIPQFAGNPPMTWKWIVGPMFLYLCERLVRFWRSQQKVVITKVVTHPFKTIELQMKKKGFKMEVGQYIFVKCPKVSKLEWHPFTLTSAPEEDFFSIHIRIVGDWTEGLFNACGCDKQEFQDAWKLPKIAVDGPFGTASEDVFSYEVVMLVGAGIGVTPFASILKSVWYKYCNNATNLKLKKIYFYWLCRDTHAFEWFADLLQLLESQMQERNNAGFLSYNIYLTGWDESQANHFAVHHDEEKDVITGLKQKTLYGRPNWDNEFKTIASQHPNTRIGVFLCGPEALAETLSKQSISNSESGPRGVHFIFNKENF
The target in assay [19] is NADPH oxidase 4 (Homo sapiens) (UniProt Q9NPH5). Description: NOX4-dependent H2O2 signal modulators, primary screen, NOX inhibitor project, cell-based, HEK293-NOX4, tetracycline-induced, Amplex Red fluorescence (AID 1160). The following applies: 45 min, higher = more signal, called active from +8 up or from −8 down.
Chain of NADPH oxidase 4 (Homo sapiens) (Q9NPH5 whole entry, looked up): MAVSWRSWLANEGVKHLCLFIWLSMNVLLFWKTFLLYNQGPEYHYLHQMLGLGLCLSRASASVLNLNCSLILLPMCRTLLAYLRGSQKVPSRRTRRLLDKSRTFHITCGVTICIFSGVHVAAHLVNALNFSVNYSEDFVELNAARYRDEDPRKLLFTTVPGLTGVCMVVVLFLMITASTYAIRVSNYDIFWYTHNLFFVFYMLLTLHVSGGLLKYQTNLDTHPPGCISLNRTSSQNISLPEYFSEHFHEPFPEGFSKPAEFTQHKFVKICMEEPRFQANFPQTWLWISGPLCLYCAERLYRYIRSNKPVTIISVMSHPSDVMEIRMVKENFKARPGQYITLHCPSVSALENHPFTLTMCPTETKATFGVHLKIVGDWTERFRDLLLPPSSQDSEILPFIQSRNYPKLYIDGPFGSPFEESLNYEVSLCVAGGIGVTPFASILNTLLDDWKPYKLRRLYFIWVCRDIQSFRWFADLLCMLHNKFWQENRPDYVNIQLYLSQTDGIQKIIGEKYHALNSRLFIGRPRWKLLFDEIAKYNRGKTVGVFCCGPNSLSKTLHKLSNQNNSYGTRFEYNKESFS
In assay [20] the target is NADPH oxidase 5 (Homo sapiens) (UniProt Q96PH1). Description: NOX5-dependent H2O2 signal modulators, primary screen, NOX inhibitor project, cell-based, HEK293-NOX5, Amplex Red fluorescence (AID 1161). The following applies: HEK293-NOX5, ionomycin, 45 min, higher = more signal.
Chain of NADPH oxidase 5 (Homo sapiens) (Q96PH1 whole entry, looked up): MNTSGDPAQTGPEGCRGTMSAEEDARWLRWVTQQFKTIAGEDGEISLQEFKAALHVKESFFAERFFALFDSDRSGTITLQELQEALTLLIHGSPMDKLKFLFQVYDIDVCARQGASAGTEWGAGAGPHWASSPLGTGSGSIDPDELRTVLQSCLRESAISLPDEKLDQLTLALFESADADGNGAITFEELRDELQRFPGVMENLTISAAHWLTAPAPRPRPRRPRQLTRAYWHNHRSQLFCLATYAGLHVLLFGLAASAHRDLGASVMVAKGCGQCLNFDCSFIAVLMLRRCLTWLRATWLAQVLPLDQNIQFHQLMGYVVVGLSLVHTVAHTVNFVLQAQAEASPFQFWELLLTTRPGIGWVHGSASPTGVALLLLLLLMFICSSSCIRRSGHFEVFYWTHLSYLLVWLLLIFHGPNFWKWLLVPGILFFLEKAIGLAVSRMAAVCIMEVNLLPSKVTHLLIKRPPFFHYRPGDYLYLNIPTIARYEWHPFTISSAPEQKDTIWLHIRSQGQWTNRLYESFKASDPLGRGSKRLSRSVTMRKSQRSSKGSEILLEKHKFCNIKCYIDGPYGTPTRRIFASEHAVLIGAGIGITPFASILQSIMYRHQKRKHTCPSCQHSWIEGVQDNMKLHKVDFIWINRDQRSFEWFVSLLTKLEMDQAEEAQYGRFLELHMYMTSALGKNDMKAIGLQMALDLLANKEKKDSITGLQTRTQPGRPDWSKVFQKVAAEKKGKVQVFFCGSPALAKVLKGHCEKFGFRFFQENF

The source made the active and inactive calls. Unless noted, the rule behind the calls is not given here.

Results on five molecules are retold here after PubChem BioAssay.

Chain of Streptavidin (Streptomyces avidinii) (P22629 whole entry, looked up): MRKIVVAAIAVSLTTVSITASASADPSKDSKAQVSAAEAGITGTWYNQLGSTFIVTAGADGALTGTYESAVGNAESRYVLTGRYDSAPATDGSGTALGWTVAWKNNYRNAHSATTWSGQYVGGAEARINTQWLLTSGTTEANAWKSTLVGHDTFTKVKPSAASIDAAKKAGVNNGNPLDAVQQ

For the molecule `CC(C)[Si]1(C(C)C)OCc2cc(-c3ccc(-c4ccc(Cl)c(Cl)c4)o3)nc(CCc3ccccc3)c21`, the composite z-score in [1] was 0.0947; in [6], -0.884; in assay [7], -0.179; in assay [8] it was -0.696; in assay [9], -0.436; in assay [10] it was 0.3. Also, the composite z-score in assay [12] was -0.239. For the same molecule, the z-score in [2] was -1.53 (inactive); in [3], -0.612 (inactive); in [4], -0.0247 (inactive); in assay [5] it was 1.6 (inactive); in assay [11], 0.785 (inactive); in [13], 1.58 (inactive). Besides, the z-score in assay [14] was -0.0088 (inactive); in assay [15], -0.263 (inactive); in assay [16], -1.01 (inactive); in [17] it was 0.353; in assay [18] it was 0.69 (inactive); in assay [19], 0.187 (inactive). Besides, in assay [20], the z-score is -0.402.
On to `CC(C)C[C@@H]1NC(=O)[C@@]23C(=O)N[C@@H](Cc4ccccc4)C2[C@H](C)[C@@]2(C)O[C@H]2C3/C=C/C/C=C\CNC(=O)[C@@H](C)NC1=O` (stereo not given in full), for which the composite z-score in assay [1] is -0.336; in assay [6], -0.823; in [7], -0.348; in assay [8], 0.056; in assay [9] it was -0.196; in [10], 1.29. Besides, the composite z-score in assay [12] is -0.444. Moreover, the z-score in assay [2] is -0.611 (inactive); in [3], -0.944 (inactive); in [4] it was 0.662 (inactive); in [5], -0.268 (inactive); in assay [11], 0.767 (inactive); in assay [13], 0.961 (inactive). The z-score in assay [14] is -1.13 (inactive); in [15] it was -0.826 (inactive); in [16] it was -0.967 (inactive); in [17], 0.338; in assay [18], 0.848 (inactive); in assay [19], 1.65 (inactive). In assay [20], this molecule gave a z-score of 0.953.
In the case of `CCCCCCCCCCC(O)C1C=CC2C(=O)N(c3ccccc3)C(=O)C2N1Nc1ccccc1F` (stereo not given), the composite z-score in assay [1] was -0.13; in assay [6], 0.282; in [7], 0.0074; in [8], -0.35; in assay [9] it was -0.524; in [10], -0.992. Besides, in assay [12], the composite z-score was 0.145. The z-score is 0.325 (inactive) in [2]; -0.425 (inactive) in assay [3]; -1.09 (inactive) in assay [4]; 0.476 (inactive) in [5]; -1.43 (inactive) in assay [11]; 2.64 (inactive) in assay [13]. The z-score in [14] was 1.45 (inactive); in assay [15] it was -0.518 (inactive); in [16], 1.91 (inactive); in assay [17], -0.827; in assay [18], -0.534 (inactive); in assay [19] it was 0.101 (inactive). The z-score in [20] was -1.24.
As to `CCN(CC)c1ccc(N2CC=CC34O[C@@H]5/C=C\CCC(C)OC(=O)C5[C@H]3C(=O)N(C(C)CO)[C@@H]4C2=O)cc1` (stereo not given in full), the composite z-score in assay [1] was -0.0075; in assay [6], -0.417; in assay [7], -0.0986; in assay [8], -0.0697; in [9] it was -0.116; in [10], 0.808. The composite z-score in assay [12] is -0.196. The z-score in assay [2] was 0.269 (inactive); in assay [3], 0.515 (inactive); in assay [4] it was 0.87 (inactive); in assay [5], 0.46 (inactive); in assay [11], 1.23 (inactive); in [13] it was 0.946 (inactive). Further, the z-score in [14] is -0.227 (inactive); in [15] it was 0.987 (inactive); in assay [16], 0.304 (inactive); in [17] it was -0.276; in assay [18], 0.33 (inactive); in assay [19], -0.619 (inactive). Also, the z-score in [20] is 1.69.
Consider `C=CCC(OC(C)=O)[C@@H]1[C@@H](N(Cc2cccc3ccccc23)C(=O)c2cccc3ccccc23)c2cc(OCCCO)ccc2N1C(=O)c1ccc2ccccc2c1` (stereo not given in full), for which the composite z-score in assay [1] is -0.23; in assay [6], -0.0629; in assay [7], -0.0288; in assay [8], 0.0265; in assay [9], -0.252; in assay [10], 0.49. This molecule yielded a composite z-score in assay [12] of -0.333. Also, the z-score in assay [2] was -2.35 (inactive); in [3], 0.311 (inactive); in [4] it was -1.1 (inactive); in assay [5] it was 1.03 (inactive); in [11] it was 0.0047 (inactive); in assay [13] it was 0.529 (inactive). Further, the z-score in assay [14] was -0.128 (inactive); in assay [15], 1.41 (inactive); in assay [16] it was 0.0897 (inactive); in assay [17], 0.914; in [18], -2.77 (inactive); in assay [19] it was -1.09 (inactive). Also, the z-score in [20] was -2.66.
